High-throughput results: PubChem BioAssay, National Center for Advancing Translational Sciences (NCATS)
ATXN2 expr inh – Primary qHTS for Inhibitors of ATXN expression. HEK-293 ATXN2-luciferase reporter, luminescence, 24 h. Potency, µM (top dose mostly 57 µM), for inactives: top-dose activity change, negative = inhibition, most hits filed as inhibitors. 360,000 tested, 0.72% active. AID 1745845, 2022; further: on the % scale 0 is the no-effect control and ±100 the full control effect; nearly all actives have a fitted effect of over 55% in size
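ATXN2-luciferase reporter cells (luciferase flanked by upstream and downstream ATXN2 gene portions) were treated 24 h at 37 °C with compounds at up to 57 uM. SteadyGlo luminescence gave expression; GF-AFC fluorescence gave viability.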
HepG2 tox – qHTS for Inhibitors of TGF-b: Cytotox Counterscreen; HepG2 CAGA-GFP viability, ATP luminescence, 18 h; Potency, µM (top dose mostly 46.1 µM), for the others: top-dose activity change, negative = cytotoxicity, usual class: cytotoxic; 410,000 tested, 0.76% active
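HepG2 CAGA-GFP cells (1000/well, DMEM with 1% FBS) received compound, then TGF-beta at 500 pg/mL final, and were incubated 18 hours at 37 degrees C. Viability was read by CellTiter-Glo luminescence. Media-only wells were set as complete cell-killing and DMSO as no toxicity.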
TGFb SMAD3 inh – qHTS for Inhibitors of TGF-b. 410,000 tested, 1.2% active. Potency, µM (doses to about 46.1 µM), inactives show top-dose activity, negative = inhibition, most hits filed as inhibitors. HepG2 CAGA-GFP TGF-b/SMAD3 reporter, GFP fluorescence, 18 h; TGF-beta stimulated, 500 pg/mL final; further: on the % scale 0 is the no-effect control and ±100 the full control effect; nearly all actives have a fitted effect of over 65% in size
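Smad-responsive CAGA-GFP expression was quantified in HEPG2 cells exposed to compounds and 500 pg/mL final TGF-beta for 18 h at 37 degrees C; unstimulated wells defined full inhibition.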
KB-3-1 cytotox – qHTS assay for MDR1-selective chemotherapeutics: Primary screen using the parental adenocarcinoma cell KB-3-1. KB-3-1 viability, CellTiter-Glo ATP luminescence, 72 h. 400,000 tested, 1.4% active. Potency, µM (series often up to 46.1 µM), most hits filed as cytotoxic. AID 1347075, 2019; further: on the % scale 0 is the no-effect control and ±100 the full control effect; nearly all actives have a fitted effect of over 60% in size
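Luminescent ATP read-out (CellTiter-Glo) measures survival of drug-naive KB-3-1 cells after 72 h compound exposure at 37 °C. Titration series was screened from lowest to highest concentration, with DMSO vehicle plates as background controls.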
KB-V1 MDR tox – qHTS assay for MDR1-selective chemotherapeutics: Primary screen using the drug-selected MDR subline cells KB-V1; KB-V1 MDR cells viability, CellTiter-Glo, 72 h; Potency, µM (top dose mostly 46.1 µM), most hits filed as cytotoxic; 400,000 tested, 3.4% active; further: on the % scale 0 is the no-effect control and ±100 the full control effect; nearly all actives have a fitted effect of over 60% in size
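Cells of the MDR subline KB-V1 are plated, dosed with compound at multiple concentrations, and incubated 72 h at 37 degrees C; CellTiter-Glo is then added and luminescence read after 10 min.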
ATXN viability – Viability Counterscreen for Primary qHTS for Inhibitors of ATXN expression; AID 651635, 2014; S2 cells (HEK-293 line with an ATXN2-luciferase reporter) viability, CellTiter-Fluor protease fluorescence, 24 h; Potency, µM (top dose mostly 56.7 µM), most hits filed as cytotoxic; 400,000 tested, 0.49% active; further: nearly all actives have a fitted effect of over 40% in size
* = called active by the depositor; i = inactive; u = inconclusive; x = no result given; [ ] = dose if it differs, or a comment. An excerpt weighted towards active compounds, which were near 5.9% of everything screened. The call rests on the fitted dose curve; in most records, active means well fitted curve in the direction sought with a large enough effect; inconclusive means small, poorly fitted or top-dose-only effect, or another doubt; inactive means no such curve, though single readings can be large; an effect the other way counts as inactive or inconclusive. Potency means the concentration at half of the fitted maximal effect.

SMILES | ATXN2 expr inh | HepG2 tox | TGFb SMAD3 inh | KB-3-1 cytotox | KB-V1 MDR tox | ATXN viability
COc1ccc(N(CC(=O)NC2CCCC2)C(=O)Cn2nnc(-c3ccc(C)cc3)n2)cc1 | -1% | -18% | -6% | i | 16µM* | i
Cc1cc(NC(=O)CCCS(=O)(=O)c2nc(-c3cccs3)cc(C(F)(F)F)n2)no1 | u | -106% | 14µM* | 13µM* | i | 28µM*
COc1cc(CNCCO)cc(Br)c1OCc1ccccc1Cl | -17% | -127% | u | u | u | i
Cc1ncc2c(c1CNS(=O)(=O)N(C)C)CCN(C(=O)/C=C/c1ccccc1Cl)C2 | x | x | x | x | x | i
CCCCNC(=O)c1sc2ncnc(NCC3CCCO3)c2c1C (centres undefined) | x | x | x | x | x | i
COc1ccc(-n2nc3cc(C)c(NC(=O)c4ccc(-c5ccc(Br)cc5)o4)cc3n2)cc1 | 68% | -11% | -1% | i | i | i
Cc1ccc(NC(=O)C(C)OC(=O)c2ccc(NS(=O)(=O)c3ccc(F)c(F)c3)cc2)cc1 (centres undefined) | 6% | -11% | u | i | i | i
COC(CNC(=O)c1ccc2c3c(onc13)-c1ccccc1C2=O)OC | u | -95% | 11µM* | u | i | x
CCOC(=O)c1c(NC(=O)Cc2coc3cc(C)cc(C)c23)sc2c1CCC2 | 16% | 1% | -3% | i | i | i
COc1ccc(C(=O)Cn2c(=O)c(-c3cc(C)ccc3NC(C)=O)nc3ccccc32)cc1 | x | 4% | 2% | i | i | x
Clc1ccc(CSc2nnc(-c3c[nH]c4ccccc34)o2)cc1 | -25% | -69% | 16µM* | i | u | i
CCSc1nnc2c(n1)OC(CC)N(C(C)=O)c1ccccc1-2 (centres undefined) | 5% | -2% | 9% | i | i | u
CN(CC(=O)Nc1cccc(S(=O)(=O)N2CCCC2)c1)CC(=O)Nc1ccc(F)c(F)c1F | -11% | 0% | -2% | i | 21µM* | i
Cc1cc(N2CCN(c3ccccc3)CC2)n2cnnc2n1 | x | -49% | -21% | x | x | x
CCN=C1S/C(=C\c2sccc2C)C(=O)N1CC | 38%[11.3 µM] | -2% | -8% | u | 13µM* | i
CCCCN(CCCC)S(=O)(=O)c1ccc(NC(=O)c2c(-c3ccccc3)noc2C)cc1 | 6% | 1% | u | i | u | i
CCCOc1cccc(C2c3c(oc4ccccc4c3=O)C(=O)N2c2nncs2)c1 (centres undefined) | x | -11% | u | x | x | x
N#Cc1c(C(F)(F)F)cc(-c2cccs2)nc1SCC(=O)Nc1ccc(Cl)cc1 | -4% | 8% | 94% | i | i | i
COc1ccc(CCN(C)C(=O)c2cccc(S(=O)(=O)N3CCN(c4ccc(F)cc4)CC3)c2)cc1OC | x | -39% | 11µM* | u | u | u
COc1ccc(N2CCN(CCCNC(=O)C3(S(=O)(=O)c4ccc(Cl)cc4)CC3)CC2)cc1 | 1% | -1% | 3% | i | 9.2µM* | i
O=C(Nc1nc(-c2ccc(Oc3ccccc3)cc2)cs1)C1=COCCO1 | -13% | -3% | u | u | 18µM* | i
CCc1nc2c(OCc3cc(Cl)cc(Cl)c3)cccn2c1N(C=O)Cc1ccccc1 | u | -73% | u | u | 21µM* | u
CCOc1cc(C2CC(=O)Nc3nc(SCc4ccccc4)[nH]c(=O)c32)ccc1O (centres undefined) | -9% | -4% | 0% | i | i | i
Cc1cccc(C(=O)N[C@H](C(=O)Nc2nc(C)cs2)C(C)C)c1 | 7% | 10% | -7% | i | i | i
COc1cc(/C=C/c2ccnc3ccccc23)ccc1N(C)C | x | -31% | 20% | u | u | x
SMILES | ATXN2 expr inh | HepG2 tox | TGFb SMAD3 inh | KB-3-1 cytotox | KB-V1 MDR tox | ATXN viability
O=C(c1cccc(N2CCCC2=O)c1)N1CCN(c2cccc(Cl)c2)CC1 | x | -33% | u | 5.2µM* | u | i
Cc1ccc(C)c(NC(=S)NNC(=O)c2csc3c2CCCC3)c1 | -17% | -81% | -10% | i | u | i
N=c1c(S(=O)(=O)c2ccc(Cl)cc2)cc2c(=O)n3ccccc3nc2n1CCN1CCOCC1 | 1% | 4% | -5% | i | 13µM* | i
O=C1CSC2(C(=O)N(Cc3ccccc3F)c3ccccc32)N1c1cccc(C(F)(F)F)c1 (centres undefined) | u | -11% | 11µM* | 18µM* | 8.2µM* | i
COc1ccc(N=C2S/C(=C\c3ccc(Cl)c([N+](=O)[O-])c3)C(=O)N2CCN(C)C)cc1 | x | -133% | u | i | i | 10µM*
CC1c2ccccc2CN1NC(=O)c1ccc(Cl)c(S(N)(=O)=O)c1 (centres undefined) | 3% | x | x | x | x | i
O=C(c1ccccc1)N1CCc2cc(CNS(=O)(=O)c3ccc(Cl)s3)ccc21 | x | -60% | -23% | x | x | x
CO/N=C(/CNC(=O)c1ccc(Cl)cc1Cl)c1ccc(Cl)cc1 | -14% | -3% | -7% | i | u | i
COC(=O)[C@]12CCCCC=C1N(Cc1ccc3c(c1)OCO3)C(=O)[C@H](CC(=O)NCCCCc1ccccc1)C2 | x | x | x | i | 16µM* | x
CCC(CC)C(=O)Nc1cccc(-c2nc3cccnc3s2)c1 | x | 1% | u | x | x | x
COc1ccc(C(CNC(=O)c2cccc(NS(=O)(=O)c3ccc(Br)cc3)c2)N(C)C)cc1 (centres undefined) | -35% | 7.1µM* | -19% | i | i | i
Cc1ccn2c(NC3CCCCC3)c(-c3ccc(SC4CCCCC4)cc3)nc2c1 | 20% | x | x | u | 18µM* | i
CC(C)N1CCC(C)(C(=O)Nc2ccccc2Oc2ccccc2)C1 (centres undefined) | 12% | -9% | -18% | i | u | i
Cc1ccc(-c2csc(NC(=O)c3ccc4c(=O)n5c(nc4c3)CCCCC5)n2)cc1 | -26% | -4% | -27% | i | 10µM* | i
Cc1sc(NC(=O)CN2CCOCC2)nc1-c1ccc2c(c1)CCN2S(=O)(=O)c1ccccc1 | -21% | -26% | u | u | 4.1µM* | i
Cc1cc(C(=O)CN2C(=O)C(=O)N(Cc3ccco3)C2=O)c(C)n1CCc1ccccc1 | -3% | 1% | u | u | 16µM* | u
Clc1cccc(-c2nc(NCCN3CCOCC3)c3ccccc3n2)c1 | -24% | -33% | -31% | i | 21µM* | i
O=c1[nH]c2cc([N+](=O)[O-])ccc2c2ccccc12 | -39% | 4% | -6% | i | u | i
Cn1c(-c2ccc3ccccc3n2)[n+](C)c2ccccc21 | 21% | 1% | u | 9.2µM* | u | i
